Hit rate of the full screen: of about 290,000 compounds, about 3,000 (1%) were called active. The list comes from a sample in which actives are over-represented; it also holds similar structures and randomly drawn compounds. Unmarked numbers belong to inactive results. Cut-off read from the data, not from the text of the source: active = inhibition mostly above about 36% (no sharp cut-off); inactive = mostly below about 34%.
Assay: inhibition of NOD1-driven NF-kB reporter – cell-based, luminescence, uHTS, primary screen (AID 1578);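 note: HEK-293T reporter cells stimulated with the NOD1 agonist gamma-tri-DAP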
Conditions: NOD1-driven NF-kB luciferase reporter cells, at 4 µM, stronger effect = higher value

Compound | inhibition
CSc1ccc(OC2CCCCC2NS(=O)(=O)c2ccc(Cl)cc2)cc1 (configuration not stated) | 8.3%
CC(CC(=O)NCCc1ccc(F)cc1)c1ccccc1 (configuration not stated) | -24.3%
O=C(CSc1ncccc1C(=O)O)NC1CCCCC1 | -47.1%
CCCc1ccc(S(=O)(=O)NCC2CCCN2CC)cc1 (configuration not stated) | -7.8%
N#C/C(=C(/O)c1ccc(F)cc1)c1nc2ccccc2s1 | 61.2% (active)
Cc1csc(CNC(=O)c2ccc(OC3CCN(CCc4ccccc4)CC3)cc2)n1 | -16.3%
COC(=O)COc1ccc2c(-c3ccc(OC)cc3)cc(=O)oc2c1 | 1.6%
COc1cc(/C=C/C(=O)c2ccc(O)cc2)ccc1OCC#N | 29.2%
Nc1ccccc1C#Cc1ccccc1 | -30.1%
CC(C)COc1ccc(/C(O)=C2/C(=O)C(=O)N(CCN(C)C)C2c2ccncc2)cc1 (configuration not stated) | -0.8%
Cc1nn(CC(=O)c2ccc(Cl)s2)c(C)c1[N+](=O)[O-] | -20.3%
Cc1cccc(NC(=S)NCCC(c2ccccc2)c2ccccc2)c1 | 7.2%
CCOC(=O)c1cnc2c(C)c(Cl)ccc2c1N1CCOCC1 | 14.6%
CC1CCCC(C)N1C(=O)Cn1nnc(-c2ccc([N+](=O)[O-])cc2)n1 (configuration not stated) | -36.1%
Nc1nc(-c2ccc(F)cc2)cc(C(F)(F)F)n1 | 9.6%
O=c1c(=Nc2ccccc2O)c(=O)c2ccccc12 | -41.2%
c1ccc2c(c1)OCC(c1nn3c(Cn4nnc5ccccc54)nnc3s1)O2 (configuration not stated) | -10.7%
CCn1c(SCC(=O)N/N=C(\C)c2ccncc2)nnc1-c1ccccc1 | 58.5% (active)
O=C(Nc1nnc(CSCc2ccc(F)cc2)s1)c1ccc([N+](=O)[O-])cc1 | 1.6%
O=C(O)c1cccc(NC(=S)N/N=C/c2cccc(O)c2)c1 | -6.8%
Cc1c(CC(=O)NCCCC(=O)O)c(=O)oc2cc3occ(-c4ccccc4)c3cc12 | -6.5%
Cc1ccc(C(=O)Nc2cccc(C(=O)O)c2)cc1 | 73.3% (active)
Cc1ccc(S(=O)(=O)/N=C(\CN2CCCCC2)N2CCOCC2)cc1 | 10.8%
CC(C)Oc1ccc(Cc2n[nH]c(=S)n2Cc2ccccc2)cc1Cl | -44.3%
O=C(CC1NCCNC1=O)Nc1ccccc1 (configuration not stated) | -14.1%

Compound | inhibition
CCCCC(=O)N/N=C/c1ccc(Sc2cccc3cccnc23)o1 | -12.8%
CC1(C)Cc2ccccc2-c2nc3n(c(=O)c21)CCCS3 | 44.3% (active)
O=C(Cc1c(O)c2ccccc2oc1=O)c1ccc(C(F)(F)F)cc1 | -10.7%
O=C(CS(=O)c1ccc(C(F)(F)F)cc1[N+](=O)[O-])Oc1ccccc1 (configuration not stated) | 21.2%
COCC1CCN(C(=O)c2cc(COc3ccccc3SC)on2)C1 (configuration not stated) | -17.6%
C=C(C)CN(CC)C(=O)c1ccc(OC2CCN(S(=O)(=O)N(C)C)CC2)cc1 | 59.3% (active)
CN(C)c1ccc(/C=C/c2ccc3ccccc3n2)cc1 | 59.1% (active)
O=C(CSc1nc2c(cnn2-c2ccc(F)cc2)c(=O)[nH]1)N1CCCc2ccccc21 | 4.3%
O=C(COC(=O)c1ccco1)NC1CCCC1 | -23.8%
CC(C)Cc1nc(N2CCN(C(=O)c3ccco3)CC2)c(C#N)c2c1CCCC2 | 2.6%
O=C(Nc1ccc(F)cc1)c1nc[nH]c1C(=O)O | -6.5%
CCOC(=O)c1c(CCl)nc2ccccc2c1-c1ccccc1 | 19.7%
O=C(OCC(=O)C12CC3CC(CC(C3)C1)C2)c1cnccn1 | -23.7%
C#CCNC(=O)/C=C/c1ccc(C)cc1 | -42.9%
Cc1cccc(NC(=S)N=Nc2c(O)[nH]c3ccccc23)c1 | -18.3%
CC(NC(=O)c1cnc2ccccc2n1)c1ccccc1 (configuration not stated) | 78.3% (active)
CC(CCN1CCOCC1)c1ccccc1 (configuration not stated) | -28%
COc1ccc(-c2cc(C(=O)NCC3CCCO3)c3cc(C(C)C)ccc3n2)cc1 (configuration not stated) | -1.8%
O=C(CSc1cn[nH]n1)Nc1ccccc1C(F)(F)F | -20.2%
CCC(C)(C(=O)NC1CCCCC1)N(C(=O)CC1NC(=O)NC1=O)c1c(C)n(C)n(-c2ccccc2)c1=O (configuration not stated) | -11.2%
CN(C(=O)COC(=O)c1cc(S(=O)(=O)N2CCCCC2)ccc1N1CCOCC1)C1CCS(=O)(=O)C1 (configuration not stated) | -0.1%
O=C(NCC1CCCO1)c1ccc(/C=N/O)nc1 (configuration not stated) | -26.9%
COc1cccc2cc(C(=O)OC3CCN(C)CC3)c(=O)oc12 | -29.1%
COc1cc2c(C(=O)NCCN(C)C)cn(CC(C)C)c(=O)c2cc1OC | 1.3%
CCOC(=O)c1c(C)oc2c1c(C=NCCC(=O)O)c(O)c1ccccc12 | -16.5%

Compound | inhibition
Cc1ccc(-c2nc(N)sc2-c2ccccc2)cc1C | -14%
CCOc1ccc(-c2nc(N)ncc2-c2ccc(Cl)cc2)c(O)c1 | 34.1% (active)
Nn1cc(-c2ccccc2)nc1SCC(=O)NCC1CCCO1 (configuration not stated) | -25.8%
CCOc1ccc(OCC)c(N=c2oc3c(C)ncc(CO)c3cc2C(N)=O)c1 | 23.3%
CC(=O)NCc1ccc(C(=O)CCl)cc1 | -4%
CCc1noc(C)c1C(=O)Nc1ccccc1C(C)(C)C | 38.7%
O=C(N/N=C(\CC(=O)c1cccs1)C(F)(F)F)c1ccncc1 | -3.7%
CCN(CC)S(=O)(=O)c1ccc2c(c1)c(=O)c(C(=O)NCCOC)cn2C | -12.6%
Cc1ccc2nc(-c3cc(-c4ccccc4)no3)cn2c1 | -4.9%
N#Cc1cc2ccccc2nc1SCC(=O)NC1CC1 | -32.4%
CN(NS(=O)(=O)c1ccc(Br)cc1)c1nc(C(F)(F)F)nc2ccccc12 | 31.4% (active)
O=C(O)/C=C/C(=O)NC1CC1 | -13.1%
COCCn1c(C)cc(C2=NNC(=NC(C)(C)C)SC2)c1C | -27.4%
O=S(=O)(c1ccccc1)N(Cc1ccccc1)c1ccccn1 | -18.3%
O=[N+]([O-])c1ccccc1C1Nc2cccc3cccc(c23)N1 | 105% (active)
Cc1cc(-c2ccc(C(C)C)c(S(=O)(=O)NCCN3CCC(C)CC3)c2)on1 | -17.2%
O=Nc1ccc(O)c2ncccc12 | 19.6%
CCCCCCCCCC[n+]1cccc2c3ccccc3ccc21 | 64.2% (active)
COc1ccc(CNC(=O)C2CCCN(S(=O)(=O)c3ccc(Br)s3)C2)cc1 (configuration not stated) | -13.3%
COC(=O)Nc1ccc2c(c1)N(C(=O)CCCl)c1ccccc1S2 | 3.3%
COc1ccc(-c2cc(=O)oc3cc(OC(=O)C4CCCCC4)ccc23)cc1 | 87.8% (active)
CCSc1nnc(NC(=O)c2cccnc2)s1 | -21.5%
O=C(NCC(Cl)c1ccc2ccccc2c1)c1c(F)cccc1F (configuration not stated) | 31.2% (active)
CN(C(=O)COc1ccc(Cl)cc1)c1nnc(C23CC4CC(CC(C4)C2)C3)s1 | 4.5%
O=C(CSc1ccccc1)NC1=NCCS1 | -5.2%

Compound | inhibition
CCCCC(=O)Nc1cc(OCC)c(NC(=S)NC)cc1OCC | -5.5%
CC(C)(C)c1ccc(-c2noc(-c3ccno3)n2)cc1 | -6.3%
COc1ccccc1CN(Cc1nc2ccccc2c(=O)[nH]1)S(=O)(=O)c1ccc(C)cc1 | -16.5%
CCCCN1C=CC(=C2N=c3cccc([N+](=O)[O-])c3=N2)C=C1 | 35.9%
O=C(Nc1ccnn1C1CCN(C2CCCCC2)CC1)c1ccccc1 | -6.5%
Cc1cnc(NC(=O)c2c(-c3ccccc3)noc2C)s1 | 2.4%
O=C(Nc1nnc(S(=O)(=O)N2CCCCC2)s1)c1ccc(Cl)cc1 | 37.5%
CC1COc2ccccc2N1C(=O)c1ccccc1Cl (configuration not stated) | 4.6%
Cc1ccc(/C=C2/SC(=S)N(CCC(=O)N3CCN(c4ccccc4)CC3)C2=O)cc1 | 5.7%
Nc1ccc(-c2nc3cc([N+](=O)[O-])ccc3o2)cc1 | -15.4%
N#Cc1ccccc1NC(=O)c1ccc2c(Cl)c3c(nc2c1)CCCC3 | 66.5% (active)
Cc1cc(C)n(NC(=S)NC2CCCC2)c(=O)c1C#N | -10.5%
C/C(=N\Nc1cc(C(F)(F)F)ccc1Cl)c1ccccc1O | 15.7%
Cc1ccc(C2C(C=Nc3c(C)n(C)n(-c4ccccc4)c3=O)=C(c3ccccc3)Oc3ccccc32)cc1 (configuration not stated) | 29.1%
O=c1[nH][nH]c(C(F)(F)F)c1C=NCc1cccc(Cl)c1 | -0.4%
Cc1cc(-n2cnc(-c3cn[nH]c3C)n2)no1 | -8.9%
CC1CCC(C(C)C)C(OCC(O)CN2CCCC(C)C2)C1 (configuration not stated) | -44.4%
C/C(=N\NC(=O)c1nnn(-c2nonc2N)c1CSc1ccccc1)c1cccnc1 | -4.5%
CCCn1c(SCC(=O)Nc2nonc2C)nnc1-c1ccoc1C | -22.4%
COc1cccc(NC(=O)C2CC(=O)N(C)C(=Nc3cccc(F)c3)S2)c1 (configuration not stated) | 13.8%
Cc1ccc(C(=O)N2CCN(c3ccccc3)CC2)cc1S(=O)(=O)N1CCCC1 | 3.9%
Cn1c(O)c(N=NC(=O)CNC(=O)/C=C/c2ccccc2)c2ccccc21 | 24.3%

From PubChem BioAssay AID1578 (Sanford-Burnham Center for Chemical Genomics, 2009)
